Where “and” joins values, the source holds several entries; their conditions need not be identical. Identical values can stand only once. Results filed as inconclusive are left out. Unmarked numbers belong to inactive results. Calls of active or inactive are those of the source. Calls come from the whole dose curve; as a rule, active = well fitted curve in the direction sought with a large enough effect; inconclusive = small, poorly fitted or top-dose-only effect, or another doubt; inactive = no such curve, though single readings can be large; an effect the other way counts as inactive or inconclusive.

The results in this text go back to PubChem BioAssay (NCATS).

A short description of test [1]: Viability qHTS for spleen associated tyrosine kinase inhibitor (SYKi) drug resistant MV4-11 cells (AID 1963824). Note: nearly all actives have a fitted effect of over 35% in size. In a few lines: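 SYK-inhibitor-resistant MV4-11 AML cells were seeded at 500 per well onto compound and cultured 72 hours (37 °C, 5% CO2). CellTiter-Glo was then added, and after 10 min at room temperature, luminescence gave viability.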
(In general: qHTS replaces the single test concentration by a dilution series.)

Test [2] can be described thus: Cellular viability qHTS for adrenocortical cancer (ACC) cell line SW-13 (AID 1963989).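 For activity (max response): cells grown in serum-free medium with ITS supplement; % is set by controls: 0 for no effect and ±100 for the full control effect.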 Note: nearly all actives have a fitted effect of over 65% in size. The settings on record: SW-13 ACC cells viability, CellTiter-Glo, 48 h; activity (max response): active compounds read low. A digest of the protocol:
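Here, serum-free SW-13 cultures were dosed up to 46 uM. Following 48 h, ATP-dependent luminescence (CellTiter-Glo) reported viable cells, and logistic modeling produced IC50 values.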

Test [3] in a line: Cellular viability qHTS for adrenocortical cancer (ACC) cell line NCI-H295R (AID 1963990).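 For activity change, negative = viability loss: 0% = DMSO only wells and -100% = full killing with cytotoxic reference compound.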 Note: nearly all actives have a fitted effect of over 60% in size. A digest of the protocol: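 Viability of NCI-H295R after 48 h of treatment (final up to 46 uM) measured through cellular ATP luminescence.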
Potency is the fitted concentration of half-maximal effect.

As for `Cc1ccc(C(C)OC(=O)C2(C)CCC(C(=O)O)C2(C)C)cc1` (stereo not given), the Potency entry in test [1] and in test [3] was “inactive” throughout. Moreover, the activity (max response) in test [2] is 8.64%.
As to `Cc1ccsc1/C=C/C1=NCCCN1C`, the Potency entry in test [1] and in test [3] was “inactive” each time. Moreover, in test [2], the activity (max response) is -3.84%.
Turning to `COC1CC(C(=O)c2ccc3c(N)ncc(-c4ccc(-c5cnn(C)c5)cc4)c3n2)C1` (stereo not given), the Potency in test [1] is 0.296 µM (active). For the same molecule, the activity (max response) in test [2] is -16.1%. In addition, the Potency result in test [3] was “inactive”.
For `O=C1CCCc2c(O)cccc21` the same measures were “inactive”, -6.15% and “inactive”.
Consider `Oc1ccc(Cl)cc1Sc1cc(Cl)ccc1O`, for which the Potency in test [1] is 15 µM (active); in test [2], 3260 nM (active); in test [3], 4110 nM (active).
Regarding `COc1cc(N2CCC(N3CCN(C)CC3)CC2)ccc1Nc1ncc(Cl)c(Nc2ccccc2P(C)(C)=O)n1`, the Potency was 130 nM (active) and 23.5 nM (active) in test [1]; 1000 nM (active) in test [2]; 1120 nM (active) in test [3].
Turning to `C[n+]1c2cc(N)ccc2cc2ccc(N)cc21` (tested in a mixture with another compound), the Potency in test [1] is 1.88 µM (active); in test [2], 2310 nM (active); in test [3] it was 1300 nM (active).
In the case of `C[n+]1cc2c3c(ccc2c2ccc4cc5c(cc4c21)OCO5)OCO3`, the Potency in test [1] was 1.3 µM (active); in test [2], 2240 nM (active); in test [3], 1420 nM (active).
As for `CC(=O)O[C@]1(C(C)=O)CC[C@H]2[C@@H]3C=C(Cl)C4=CC(=O)[C@@H]5C[C@@H]5[C@]4(C)[C@H]3CC[C@@]21C`, the Potency in test [1] was 14.6 µM (active). Also, in test [2], the activity (max response) is -7.85% and -11.2%. The Potency result in test [3] was “inactive”.
`CC[C@H](NC(=O)[C@H](CS(=O)(=O)CC1CC1)N[C@@H](c1ccc(F)cc1)C(F)(F)F)C(=O)C(=O)NC1CC1`: the Potency entry in test [1] and in test [3] was “inactive” throughout. Also, in test [2], the activity (max response) was -11.3%.
Regarding `Cc1cc(-c2nc3cc(F)ccc3s2)ccc1NC(=O)[C@@H](N)CCCCN`, the values for the Potency in test [1], in test [2] and in test [3] were 2.59 µM (active), 25100 nM (active) and 17800 nM (active), respectively.
Regarding `CS(=O)(=O)Nc1ccc([N+](=O)[O-])cc1Oc1ccccc1`, in test [1], the Potency is 14.8 µM (active). Moreover, the activity (max response) in test [2] is 9.34% and -1.91%. Also, the Potency result in test [3] was “inactive”.
As to `COc1ccc2c(c1)CC[C@@H]1[C@@H]2CC[C@]2(C)[C@@H](NCCCCCCN3C(=O)C=CC3=O)CC[C@@H]12`, the Potency in test [1] is 5.25 µM (active). In test [2], the activity (max response) is -14.7%. Further, the Potency entry in test [3] is “inactive”.
Taken in the same sequence, the figures for `COCCc1ccc(OCC(O)CNC(C)C)cc1` (stereo not given) were “inactive”, -3.54% and “inactive”.
In the case of `c1ccc(Cn2c(-c3ccc(OCC(C4CCNCC4)n4c(-c5ccccc5)nc5ccccc54)cc3)nc3ccccc32)cc1` (stereo not given), the Potency in test [1] is 7.42 µM (active); in test [2] it was 25100 nM (active); in test [3], 7080 nM (active).
For `C/C(=C(\CCOP(=O)(O)O)SC(=O)c1ccccc1)N(C=O)Cc1cnc(C)nc1N`, the viability, % of control in test [1] was 78.4% [at 4.97 µM]. For the same molecule, the activity (max response) in test [2] was 11.3%. For the same molecule, in test [3], the activity change, negative = viability loss was 7.45% [at 3.81 µM].
As for `CCOC(=O)CCNc1cc(N2CCc3ccccc3CC2)nc(-c2ccccn2)n1`, the Potency is 5.25 µM (active) in test [1], 1260 nM (active) in test [2] and 8910 nM (active) in test [3].
Turning to `O=C(NOCCO)c1cc(CN2OCCCC2=O)c(F)c(F)c1Nc1ccc(I)cc1F`, the Potency was 0.0651 µM (active) in test [1], 7080 nM (active) in test [2] and 25100 nM (active) in test [3].
With `COc1ccnc2[nH]cc(C(=O)C(=O)N3CCN(C(=O)c4ccccc4)C[C@H]3C)c12`, the Potency result in test [1] and in test [3] was “inactive” each time. For the same molecule, in test [2], the activity (max response) was 1.31%.
Regarding `C1=CC2C3C=CC(C3)C2C1` (stereo not given), the Potency entry in test [1] and in test [3] was “inactive” each time. Besides, the activity (max response) in test [2] was 5.69%.
Consider `COc1ccc(S(=O)(=O)N(C(C)=O)c2ccccc2/C=C/c2cc[n+]([O-])cc2)cc1`, for which the Potency in test [1] was 0.833 µM (active); in test [2], 1120 nM (active); in test [3] it was 1410 nM (active).
Regarding `COc1ncc(Nc2ncc([C@H](C)N3CCN(S(C)(=O)=O)CC3)cc2-c2nc(C)nc(N)n2)cc1F`, the figures for the Potency in test [1] and in test [3] were 2.35 µM (active) and 224 nM (active), respectively. In addition, in test [2], the activity (max response) was -5.36%.
For `CC(=O)OCC(=O)[C@@]1(O)CCC2C3CCC4=CC(=O)CC[C@]4(C)C3[C@@H](O)C[C@@]21C` (stereo not given in full), the Potency result in test [1] and in test [3] was “inactive” throughout. Besides, in test [2], the activity (max response) was -1.87%.
For the molecule `CO[C@@H]1[C@@H](O)[C@H](O)[C@@H](n2c3c(Cl)cccc3c3c4c(c5c6cccc(Cl)c6[nH]c5c32)C(=O)NC4=O)O[C@H]1CO`, the Potency in test [1] was 0.742 µM (active); in test [2], 316 nM (active); in test [3], 5620 nM (active).
In the case of `CC(C)n1c(=O)cc(N[C@@H](C)c2ccccc2)[nH]c1=O`, the Potency in test [1] is 11.8 µM (active). In test [2], the activity (max response) is 6.06%. For the same molecule, the Potency entry in test [3] was “inactive”.
Taken in the same sequence, the figures for `CCCCC(CC)COC(=O)c1ccccc1C(=O)O` (stereo not given) were 19.7 µM (active), 6.28% and “inactive”.
As for `N#Cc1ccnc(N2C(=O)CC[C@H]2C(=O)N(c2cncc(F)c2)C(C(=O)NC2CC(F)(F)C2)c2ccccc2Cl)c1` (stereo not given in full), the Potency result in test [1] and in test [3] was “inactive” in each case. For the same molecule, in test [2], the activity (max response) was 6.42%.
Take `CC[C@@]1(O)C(=O)OCc2c1cc1n(c2=O)Cc2c-1nc1cc(F)c(C)c3c1c2[C@@H](N)CC3`: the Potency in test [1] is 0.0042 µM (active); in test [2], 794 nM (active); in test [3], 5010 nM (active).
For the molecule `CCc1cccc2c3c([nH]c12)[C@@](CC)(CC(=O)O)OCC3`, in test [1], the Potency is 14.8 µM (active). The activity (max response) in test [2] is -21.1%. The Potency result in test [3] was “inactive”.
For `Nc1ccc(O)cc1` the same measures were “inactive”, 0.149% and “inactive”.
